Only some compounds are listed: those with a hit (about 2.8% of all), similar ones and a draw of the others.
POLK inh = DNA polymerase kappa (human) inhibition; Q9UBT6; purified Pol kappa, fluorescent DNA synthesis assay, 10 min; Potency, µM (titrated, usually from 107 µM), without a hit: at the highest dose activity, negative = inhibition, most hits filed as inhibitors; 400,000 tested, 0.53% active; note: potency is the fitted concentration of half-maximal effect; % is set by controls: 0 for no effect and ±100 for the full control effect
Target sequence (Q9UBT6 whole entry, looked up): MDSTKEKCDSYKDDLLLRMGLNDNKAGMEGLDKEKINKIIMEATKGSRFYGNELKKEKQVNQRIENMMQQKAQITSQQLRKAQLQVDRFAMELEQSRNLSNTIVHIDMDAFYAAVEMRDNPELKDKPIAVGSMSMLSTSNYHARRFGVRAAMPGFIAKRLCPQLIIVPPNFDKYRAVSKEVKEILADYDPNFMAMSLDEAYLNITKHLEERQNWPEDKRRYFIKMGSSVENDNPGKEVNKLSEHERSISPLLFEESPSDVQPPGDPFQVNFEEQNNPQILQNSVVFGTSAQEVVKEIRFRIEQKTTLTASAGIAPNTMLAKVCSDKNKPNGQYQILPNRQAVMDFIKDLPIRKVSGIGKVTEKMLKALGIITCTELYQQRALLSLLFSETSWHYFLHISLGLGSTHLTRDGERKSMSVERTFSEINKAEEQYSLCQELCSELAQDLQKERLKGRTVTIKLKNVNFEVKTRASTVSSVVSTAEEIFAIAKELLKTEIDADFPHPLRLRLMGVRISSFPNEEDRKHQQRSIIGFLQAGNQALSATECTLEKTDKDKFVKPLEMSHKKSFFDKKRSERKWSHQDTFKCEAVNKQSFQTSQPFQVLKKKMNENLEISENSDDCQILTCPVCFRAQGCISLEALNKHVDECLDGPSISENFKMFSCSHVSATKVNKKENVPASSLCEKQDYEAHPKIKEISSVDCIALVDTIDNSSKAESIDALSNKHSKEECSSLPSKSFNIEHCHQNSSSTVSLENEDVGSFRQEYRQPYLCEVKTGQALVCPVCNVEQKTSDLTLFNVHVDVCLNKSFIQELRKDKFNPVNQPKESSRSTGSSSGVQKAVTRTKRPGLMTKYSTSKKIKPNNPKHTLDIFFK
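10 nM Pol kappa preincubated 15 min at room temperature with compounds, then reaction started with substrate at 50 nM final. Fluorescence read kinetically at 0 and 10 min; buffer-only wells served as negative control.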
Pol iota inh = blocks human DNA polymerase iota activity | 390,000 tested, 1% active | Potency, µM (titrated, usually from 115 µM), for inactives: at the highest dose activity, negative = inhibition, actives largely listed as inhibitors | Pol iota fluorescent replication assay, 10 min | Q9UNA4; note: potency is the fitted concentration of half-maximal effect
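Fluorescent replication assay read twice, at 0 min and 10 min after adding 50 nM (final) substrate. Enzyme (10 nM) and compounds were first incubated 15 min at room temperature; enzyme-free buffer wells were negative controls.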
PI5P4K alpha inh = blocks human PI5P4K alpha kinase activity; P48426; PI5P4Kalpha enzyme, ADP-Glo luminescence, 60 min; hits give low values; 330,000 tested, 1.2% active; max response, %; active = max response of -50% or lower; inconclusive = between -30% and -50%; inactive = -30% or higher; note: value at the top dose of about 77 µM; % is set by controls: 0 for no effect and ±100 for the full control effect
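Enzyme plus substrate dispensed, test compounds pinned in, then ATP (5 microM final) added. After 60 min at RT, ADP-Glo reagent 1 for 45 min and reagent 2 for 30 min preceded luminescence imaging.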
Pol beta inh = DNA polymerase beta (human) inhibition. P06746. Pol beta primer extension/strand displacement, fluorescence kinetic. Potency, µM (titrated, usually from 114 µM), for inactives: at the highest dose activity change, negative = inhibition, usual class: inhibitors. 340,000 tested, 1.3% active. AID 485314; note: potency is the fitted concentration of half-maximal effect; % is set by controls: 0 for no effect and ±100 for the full control effect
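Kinetic readout of DNA synthesis with strand displacement by Pol beta. Compound and 10 nM enzyme sit 15 min at room temperature; 50 nM substrate starts the reaction, read immediately and at 10 min.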
WRN helicase inh = inhibitors of human WRN helicase. Q14191. WRN helicase unwinding, fluorescent forked duplex, kinetic. Potency, µM (top dose mostly 114 µM), for the others: top-dose activity change, negative = inhibition, hits mostly inhibitors. 360,000 tested, 0.46% active; note: potency is the fitted concentration of half-maximal effect; % is set by controls: 0 for no effect and ±100 for the full control effect; nearly all actives have a fitted effect of over 55% in size
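Fluorescence dequenching readout, ex 525 nm/em 598 nm, kinetic mode: forked duplex DNA (100 nM final) with adjacent fluorophore and quencher unwound by WRN (20 nM final) with 2 mM ATP. Compound preincubation 15 min, room temperature.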
Pol eta inh = inhibitors of human DNA polymerase eta | AID 588591 | recombinant Pol eta, fluorescent DNA replication assay | Potency, µM (doses to about 114 µM), inactives show top-dose activity change, negative = inhibition, usual class: inhibitors | Q9Y253 | 390,000 tested, 1.2% active; note: potency is the fitted concentration of half-maximal effect; % is set by controls: 0 for no effect and ±100 for the full control effect
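Pol eta at 10 nM preincubated with compounds 15 min at room temperature; reaction started with fluorescent substrate (50 nM final) and read kinetically at 0 and 10 min.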
* = called active by the depositor; ? = inconclusive; · = no result given; ! = not confirmed by another sample; [ ] = remark or other dose. Unless noted, calls come from the whole dose curve; as a rule, active = well fitted curve in the direction sought with a large enough effect; inconclusive = small, poorly fitted or top-dose-only effect, or another doubt; inactive = no such curve, though single readings can be large; an effect the other way counts as inactive or inconclusive.

SMILES | POLK inh | Pol iota inh | PI5P4K alpha inh | Pol beta inh | WRN helicase inh | Pol eta inh
CCOC(=O)c1c(S(=O)(=O)N2CCCC(C(=O)NCc3ccc(Cl)cc3)C2)c(C)n(C)c1C (centres undefined) | 0%[60.1 µM] | 7% | · | 14% | · | 5%
Cc1nn(CC(=O)NCc2ccc(N(C)C)cc2)c(=O)c2nn(-c3ccccc3)c(C)c12 | 4% | 49% | · | -21% | · | -27%
COc1cccc([C@@H]2Nc3ccc(C(=O)O)cc3[C@@H]3C=CC[C@@H]32)c1OC | 8%[60.1 µM] | 18% | · | 2% | · | 8%
CCCc1cc2c(-c3ccccc3)cc(=O)oc2cc1OCc1ccc(C(=O)O)o1 | -12% | -11% | -23 | ? | -2%[11.6 µM] | 79µM*
COc1ccc(Cl)cc1NC(=O)c1ccc2c(SCC(=O)O)c3c(nc2c1)CCCC3 | -4% | ? | -28 | -19% | -11% | -19%
Cc1ccc2oc(-c3cccc(NC(=S)NC(=O)/C=C/c4ccco4)c3)nc2c1 | ? | ? | -27 | 45µM* | ? | 13µM*
Cc1cc(C)n2nc(C(=O)OCC(=O)Nc3cc(S(=O)(=O)N4CCOCC4)ccc3Cl)nc2n1 | -8% | 2% | 4 | · | -5% | -8%
CCOC(=O)Cc1csc(N/N=C/c2cccc([N+](=O)[O-])c2)n1 | -7% | 34% | 5 | -5% | -34% | 9%
CCOC(=O)c1c(C)[nH]c(C)c1C(=O)COc1ncnc2ccccc12 | -1% | 36% | -55* | -11% | -34% | 6%
O=C1NC(=S)/C(=C\c2ccc(-c3ccccc3Cl)o2)S1 | ? | ? | -69* | 40µM* | 50µM* | 16µM*
Clc1ccc(Cn2c(/C=C/c3ccco3)nc3ccccc32)cc1 | -26% | -6% | -78* | -13% | -33% | ?
c1ccc(Nc2nc3ccccc3o2)cc1 | -10% | -2%[58.9 µM] | · | 0% | 4% | -20%
Cc1ccc(Oc2coc3cc(OC(=O)c4cccs4)ccc3c2=O)cc1 | -19% | ? | · | 19% | 20% | -2%
CN1C(C(=O)Nc2ccc(OC(F)(F)F)cc2)=CC(c2cccs2)=NS1(=O)=O | 1% | -12% | -5 | -4% | 5% | ?
O=c1[nH]c(Nc2nc3ccccc3o2)nc2c1CCCC2 | -6% | 6% | · | 2% | -17%[57.1 µM] | -1%
COc1cc(C(=O)N(Cc2ccccc2)c2cccc(C)c2)ccc1OC(F)F | -10% | 23% | 5 | 9% | -31% | -17%
O=C1c2ccccc2C(=O)N1c1cccc(O)c1 | 2% | 14% | · | · | · | ·
N#CC1=C(Nc2ccccc2Cl)SC2(CCCC2)NC1=O | · | · | -51* | · | 8%[57.1 µM] | ·
Nc1ccc(C(=O)O)c(O)c1 (tested in a mixture with another compound) | -5%[60.1 µM] | · | · | · | · | ·
N#Cc1c(Cl)nc(N/N=C/c2ccccc2)c(Cl)c1Cl | -5% | 3% | 16 | 20µM* | -9% | -14%
CC(C)=CCc1c(O)cc(O)c2c1O[C@H](c1ccccc1)CC2=O | -10%[19.4 µM] | · | · | · | · | ·
O=c1cc(-c2c(O)c3ccccc3n(Cc3ccccc3)c2=O)[nH][nH]1 | 79µM* | ? | ? | 8.9µM* | ? | ?
CC(NC(=O)COC(=O)c1ccco1)C12CC3CC(CC(C3)C1)C2 (centres undefined) | 7% | -4% | · | · | · | ·
CCOC(=O)c1c(N)n(-c2cccc(OC)c2)c2nc3ccccc3nc12 | -18%[60.1 µM] | ? | · | 2% | · | -3%
O=C(N/N=C/c1cccc(O)c1)N/N=C/c1cccc(O)c1 | -13% | 57% | -53* | -17% | -4% | -4%
SMILES | POLK inh | Pol iota inh | PI5P4K alpha inh | Pol beta inh | WRN helicase inh | Pol eta inh
Cc1ccc(C(=O)NCc2ccco2)o1 | ? | ? | -7 | ? | -19% | ?
O=C(N/N=C/c1ccc(O)c(O)c1O)/C(=C/c1ccc([N+](=O)[O-])cc1)NC(=O)c1ccccc1 | -39% | ? | -86* | 7% | 40µM* | -12%
NS(=O)(=O)c1cccc(NC(=O)CSc2ncnc3ccccc23)c1 | -8% | 17% | -4 | 1% | -8% | 3%
CN(CCCCCCCCCCN(C)C(=O)Oc1cccc([N+](C)(C)C)c1)C(=O)Oc1cccc([N+](C)(C)C)c1 | -2% | 18% | 1 | · | -4% | -18%
O=C(OCc1cc(=O)n2nc(-c3cccs3)sc2n1)c1ccccc1Cl | ? | ? | · | 35µM* | · | ?
CC1(C(=O)O)CCC(C(=O)NC2CCCCC2)C1(C)C (centres undefined) | -8% | 29% | · | 89µM* | -11% | -7%
CC(=O)c1cccc(NC(=O)Cn2c(=O)oc3cc(S(=O)(=O)N4CCCC4)ccc32)c1 | -20% | ? | 1 | 32µM*! | -2% | 0%
Cc1nnc(N/N=C/c2cc(C)n(-c3ccc(F)cc3)c2C)n1N | -27% | ? | -3 | -1% | 0%[11.6 µM] | -5%
O=C(Nc1ncccn1)C1CCCN1S(=O)(=O)c1ccc(Cl)c(Cl)c1 (centres undefined) | -7%[60.1 µM] | 16% | · | 17% | 1%[11.6 µM] | 79µM*
COc1ccc(OC)c(NC(=O)Cn2cc(C=O)c3ccccc32)c1 | 0% | 8% | -1 | 27% | -4% | -12%

Screening results from PubChem.
